# Values joined by “and” are separate entries in the source; they are usually repeats but may differ in a detail not shown here. Equal values may be shown once. The whole screen tested about 270,000 compounds, of which about 5,800 (2.1%) were called active. Not shown: some 16% with an inconclusive outcome. What follows is part of a selection rich in actives, with near analogues and random picks from the rest. A number with no mark means an inactive call. Calls come from the whole dose curve; as a rule, active = well fitted inhibition curve with a large enough effect; inconclusive = small, poorly fitted or top-dose-only effect; inactive = flat fitted curve, though single readings scatter.
# Biological target: Microtubule-associated protein tau (Homo sapiens) (UniProt P10636)
# Experiment: qHTS for Inhibitors of Tau Fibril Formation, Thioflavin T Binding; note: nearly all actives have a fitted effect of over 55% in size
# Settings: recombinant tau K18 P301L (four-repeat tau fragment), heparin-induced fibrillization, ThT fluorescence; series mostly up to 57.4 µM; activity, negative = inhibition: at the top concentration
# How it was run: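 Tau K18 P301L fragment (15 uM unlabeled plus 0.24 uM Alexa 594-labeled) in 100 mM sodium acetate pH 7 with compound, fibrillization induced by 20 uM heparin for 6 hr at 37 C. Thioflavin T (30 uM) added, fluorescence read after 1 hr (ex 450, em 510 nm).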
# % is set by controls: 0 for no effect and ±100 for the full control effect; potency is the fitted concentration of half-maximal effect.
# Microtubule-associated protein tau (Homo sapiens), sequence (P10636 561-689 P618L limits assumed): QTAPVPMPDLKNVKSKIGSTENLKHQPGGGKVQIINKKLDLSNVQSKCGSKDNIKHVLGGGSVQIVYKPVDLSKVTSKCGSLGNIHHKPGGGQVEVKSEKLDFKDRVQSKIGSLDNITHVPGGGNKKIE
Structure (SMILES),"activity, negative = inhibition",Potency
O=C(Nc1ccccc1)Nc1ccccc1C(=O)NCc1ccco1,-5.07%,
CC1(C)CC(=O)c2ccc(O)cc2O1,-1.2%,
COc1ccc(NC(=O)CCCc2nnc3n(CCC(C)C)c(=O)c4sccc4n23)c(OC)c1,-4.84%,
CCOCCCn1c(SCC(=O)Nc2ccc(CC)cc2)nc2ccccc2c1=O,-7.51%,
Cc1cn(C)c(CC(=O)NCc2ccc(Cl)cc2)c1C(=O)O,-5.43%,
COC(=O)C1=C(C)N(C(C)c2ccccc2)C(=O)/C1=C\c1ccco1 (stereo not drawn),,22.4 µM (active)
Cc1ccc(/C=C/C(=O)Nc2ccc([N+](=O)[O-])c(NC(=O)/C=C/c3ccc(C)o3)c2)o1,,12.6 µM (active)
CCOc1ccc(NC(=O)c2cn(C3CCCCC3)c(=O)c3c2c2ccccc2n3C)cc1,-9.2%,
c1cnc(Nc2nc(-c3ccc4ccccc4c3)cs2)nc1,-9.51%,
CCC(CC)C(=O)N1CCc2cc(OC)c(OC)cc2C1COc1ccc(F)cc1 (stereo not drawn),-2.69%,
CC(C)Cn1c(=O)c2ccccc2n2c(-c3cccc(Cl)c3)nnc12,-17.1%,
COc1ccccc1CN1CCC(CNC(=O)c2cnn(-c3cccc(Cl)c3)c2C2CCN(C(=O)OC(C)(C)C)CC2)CC1,-15.4%,
CCc1cccc(NC(=O)CN(c2ccc(C)c(C)c2)S(=O)(=O)c2ccsc2C(=O)OC)c1,1.04%,
COc1cc(NS(=O)(=O)c2ccc(N=Cc3c(C)[nH]n(-c4ccccc4)c3=O)cc2)nc(OC)n1,-9.16%,
CSc1nc(Nc2ccc(F)cc2)cc(-c2ccccc2)n1,1.92%,
CCN(CC)C(=O)CSC(Nc1cccc(F)c1)=C(C#N)C#N,,28.2 µM (active)
C=CCNC(=S)N/N=C/c1ccc(C)s1,-16.9%,
CCN1/C(=C/C(=S)Nc2ccccc2)Sc2ccccc21,,3.55 µM (active)
CCN1CCN(c2ccc([N+](=O)[O-])cc2C(=O)c2ccc(Cl)cc2)CC1,-12.9%,
COc1cccc(C(=O)NCc2ccc3c(c2)CCN3C(=O)c2ccncc2)c1,-1.82%,

Structure (SMILES),"activity, negative = inhibition",Potency
COc1ccc(/C=N/S(=O)(=O)c2ccccc2)cc1OC,8.82%,
CCOC(=O)c1cc(Sc2ccccc2N)cc(C(=O)OCC)n1,-0.497%,
O=C(Cn1c[n+](CC(=O)c2ccc([N+](=O)[O-])cc2)cn1)c1ccc([N+](=O)[O-])cc1,,12.6 µM (active) and 20 µM (active)
COc1cccc(-n2ccn(CC(=O)NCc3ccc(C)cc3)c(=O)c2=O)c1,-2.37%,
O=[N+]([O-])c1cc(S(=O)(=O)Nc2cccc(Cl)c2)ccc1N=Nc1c(O)[nH]c2ccccc12,,10 µM (active)
CC(=O)N1CCCc2cc(S(=O)(=O)N3CCC(C(=O)NCc4ccc(C)cc4)CC3)ccc21,-0.974%,
Oc1ccc(CNc2ccccc2O)cc1,,14.1 µM (active)
Cc1ccc(Nc2nnc(SCc3ccccc3)s2)cc1,-9.63%,
O=C(c1cccnc1)N(c1cc2sc(=O)oc2c2ccccc12)S(=O)(=O)c1ccccc1,,11.2 µM (active)
COCCNC(=O)CCCN1C(=O)c2ccccc2Sc2ncccc21,-0.918%,
COc1ccccc1N1CCN(C(=O)C2CCN(S(=O)(=O)c3c(C)noc3/C=C/c3ccc(C)cc3)CC2)CC1,-5.26%,
O=C(c1ccc(Cl)cc1)c1ccc(OCC(O)CN2CCCCC2)cc1 (stereo not drawn),-6.29%,
COc1ccccc1NC(=O)C1=C(C)NC2=C(C(=O)CCC2)C1c1ccc(C)o1 (stereo not drawn),-2.96%,
O=C(CSc1nc2ccccc2s1)Nc1ccc(C(=O)O)cc1,-2.11%,
CCC1=NN2C(=N)/C(=C/c3cc(C)n(-c4ccccc4)c3C)C(=O)N=C2S1,-8.51%,
Cc1cc(C)c2nc(NC(=O)c3ccc4c(c3)OCO4)sc2c1,-7.3%,
Cc1ccc2c(=O)c(C(=O)c3ccc(Cl)cc3)cn(CC(=O)NC3CCCCC3)c2n1,-11.7%,
Cc1ccc(C)c(CNC(=O)c2cc3ccccn3n2)c1,-8.43%,
O=C(Nc1nnc(SCc2ccccc2)s1)c1ccco1,-8.61%,
COc1ccc(OC)c(CCNC(=O)CCCn2c(=O)c3cccn3c3cccnc32)c1,-5.63%,

Structure (SMILES),"activity, negative = inhibition",Potency
COc1ccccc1CNC(=O)Cn1nc(C)c2nn(-c3ccc(Cl)cc3)c(C)c2c1=O,4.79%,
Cc1cccc2c(=O)cc(CSc3ccccc3NC(=O)C(C)C)[nH]c12,-2.42%,
Cc1cc(C(=O)COC(=O)C2CC2)c(C)n1-c1ccc(F)cc1,-7.67%,
CCOC(=O)c1c(S(=O)(=O)N2CCCC(C(=O)NCc3cccc(C)c3)C2)c(C)n(C)c1C (stereo not drawn),12%,
Cc1cc(-c2n[nH]c(=S)n2/N=C/C(Br)=C/c2ccccc2)n[nH]1,,12.6 µM (active)
CCOC(=O)c1c(N)sc(C(C)=O)c1C,-16.5%,
O=[N+]([O-])c1ccc(N2CCN(c3ccc(O)cc3)CC2)c(Cl)c1,,6.31 µM (active)
COc1ccc(-c2nc3ccc(C(=O)NCc4ccc(C)cc4)cc3nc2-c2ccc(OC)cc2)cc1,-1.65%,
Cc1oc2ncnc(N3CCOCC3)c2c1C(=O)NCCc1ccccc1,4.33%,
COCCn1c(C)cc(C2=NNC(=Nc3ccc(F)cc3)SC2)c1C,-6.48%,
COc1cc(C(=S)NCc2ccccc2)cc(Br)c1O,,35.5 µM (active)
O=C(NCc1cccnc1)C(=O)Nc1nc(-c2ccccc2)cs1,-2.55%,
CCOC(=O)c1c(C)nc2c(c1C)c(=O)oc1ccccc12,-1.22%,
CCOC(=O)c1cc(-c2ccccc2)n(CCC(=O)Nc2ccccc2CC)c1C,-1.04%,
O=C(CSc1nnc(-c2ccccc2F)o1)Nc1cccc(C(F)(F)F)c1,-3.91%,
Cc1onc(-c2ccc(F)cc2F)c1C(=O)Nc1cccc(C(F)(F)F)c1,1.56%,
O=c1[nH]c2c(c(=O)n1Cc1ccccc1)CCC2,-1.52%,
COc1ccccc1Cc1nc2ccccc2nc1SCC(=O)N1CCCc2ccccc21,-6.43%,

# Source: PubChem BioAssay AID1460 (National Center for Advancing Translational Sciences (NCATS), 2008)
